TLR9-MyD88 inh: inhibitors of TLR9-MyD88 association in cells, primary screen, cell-based, CHO, BLA complementation, fluorescence | Toll-like receptor 9 (Homo sapiens) + Myeloid differentiation primary response protein … | CCF4 FRET ratio | inhibition, % at 4.98 µM | 340,000 compounds, 0.21% hits | AID 504734, 2011;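 active = inhibition above the mean over all tested compounds plus 3 SD, cut at about 21% in these data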;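 note: 0% = DMSO only wells and 100% = clavulanate BLA inhibitor control wells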
NOD2-RIPK2 inh: NOD2-RIPK2 binding disruptors in cells, primary screen, fluorescence, CHO cells, BLA complementation. Receptor-interacting serine/threonine-protein kinase 2 (Homo sapiens), O43353. 360,000 compounds, 0.38% hits. AID 624267, 2012. CCF4 ratio. inhibition, % at 4.98 µM; in the data active = inhibition above about 21%;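 note: 0% = vehicle only and 100% = reference blocker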
rCAG binder: binders of r(CAG) RNA repeats, primary screen, biochemical, fluorescence | r(CAG) RNA repeat, TO-PRO-1 dye displacement fluorescence | inhibition, % at 3 µM | 370,000 compounds, 1.3% hits;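 active = inhibition above the plate cutoff, the mean of all test compounds on that plate plus 3 SD, cut at about 35% in these data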;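 note: 0% = DMSO alone and 100% = 100 µM mitoxantrone as full dye displacement; higher means more dye released from RNA so lower well fluorescence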
TLR4 MyD88 comp: inhibitors of TLR4-MyD88 association in cells, primary screen, cell-based, HeLa CL3-4, BLA complementation, FRET ratio; Toll-like receptor 4 (Homo sapiens) + Myeloid differentiation primary response protein …; HeLa CL3-4 TLR4/MyD88 BLA complementation; 200,000 compounds, 0.18% hits; AID 861, 2007; inhibition, % at 8.4 µM; in the data active = inhibition above about 25%;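 note: 0% = vehicle and 100% = reference inhibitor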
PRMT1 FP inh: PRMT1 methyltransferase inhibitors, primary screen, biochemical, fluorescence polarization | recombinant PRMT1, activity-based probe fluorescence polarization | inhibition, % at 2.79 µM | 370,000 compounds, 1.3% hits | AID 652257, 2013;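 active = inhibition above about 21% made by adding two undisclosed values, limit read from the data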
Target sequence (Q99873 whole entry, looked up): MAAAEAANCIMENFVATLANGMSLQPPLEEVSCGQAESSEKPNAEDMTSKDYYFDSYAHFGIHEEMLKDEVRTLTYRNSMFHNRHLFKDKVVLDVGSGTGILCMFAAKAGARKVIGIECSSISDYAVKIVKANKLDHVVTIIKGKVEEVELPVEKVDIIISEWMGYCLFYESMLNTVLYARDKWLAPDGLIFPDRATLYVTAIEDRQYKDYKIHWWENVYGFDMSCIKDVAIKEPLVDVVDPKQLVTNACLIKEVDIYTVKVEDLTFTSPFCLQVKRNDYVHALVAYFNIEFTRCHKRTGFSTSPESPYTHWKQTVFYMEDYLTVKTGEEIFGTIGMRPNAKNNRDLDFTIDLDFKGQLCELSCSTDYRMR
ABHD5-PLIN5 inh: ABHD5-PLIN5 interaction inhibitors, primary screen, cell lysate, split luciferase complementation, luminescence | Split G. princeps luciferase complementation, 4 h | inhibition, % at 4 µM | 360,000 compounds, 0.78% hits;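 active = inhibition above the mean inhibition across every tested compound plus 3 SD, cut at about 22% in these data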;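 note: 0% = DMSO only wells and the 100% control is not disclosed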
TLR9-MyD88 conf: TLR9-MyD88 association inhibitors, retest, confirmation, cell-based, CHO, BLA complementation, fluorescence, triplicate; shares compounds with TLR9-MyD88 inh; CCF4 FRET ratio; inhibition, % at 4.98 µM; 680 compounds, 51% hits; AID 540250, 2011;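 active = mean inhibition across three repeats above about 21% taken from the earlier screen, limit read from the data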;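 note: blue over green emission ratio reports constitutive TLR9 MyD88 association via BLA complementation; 0% = DMSO vehicle wells and 100% = clavulanate BLA inhibitor wells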
BLA counter-1: beta-lactamase reporter inhibitors in CHO cells, artefact control for TLR9-MyD88 binding inhibitor project, cell-based, fluorescence | CHO-BLA cells, CCF4 FRET ratio, BLA reporter | 680 compounds, 7% hits | inhibition, % at 4.98 µM | shares compounds with TLR9-MyD88 inh | AID 540251, 2011;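 active = mean inhibition above a 50% cutoff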;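 note: counterscreen of TLR9-MyD88 hits on CMV-driven BLA in CHO-K1 cells; 0% = DMSO alone and 100% = clavulanate blocking BLA; higher means less blue over green ratio so more BLA blockade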
TLR9 CHO tox: CHO cell viability loss – luminescence, single concentration, cytotoxicity control for TLR9-MyD88 binding inhibitor project. inhibition, % at 4.98 µM. AID 588336, 2011. TLR9-MyD88 CHO cells cytotoxicity. shares compounds with TLR9-MyD88 inh. 680 compounds, 39% hits; in the data active = inhibition above about 11%
ABHD5 PLIN5 conf: ABHD5-PLIN5 interaction inhibitors, confirmation, biochemical, luminescence. shares compounds with ABHD5-PLIN5 inh. 2,200 compounds, 67% hits. inhibition, % at 4 µM. AID 651612, 2012; in the data active = inhibition above about 23%;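 note: 0% = DMSO vehicle wells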
HNF4 split-luc: HNF4 dimerization inhibitors, counter-screen for ABHD5-PLIN5 interaction inhibitor project, biochemical, split-luciferase complementation, luminescence | shares compounds with ABHD5-PLIN5 inh | inhibition, % at 4 µM | 2,200 compounds, 77% hits | AID 651674, 2012;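 active = mean inhibition across replicate wells exceeding the computed hit threshold, cut at about 13% in these data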;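 note: light from luciferase halves that rejoin when HNF4 fusion proteins dimerize; 0% = DMSO only wells and the 100% control is not given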
NOD2-RIPK2 conf: NOD2-RIPK2 binding disruptors, retest, confirmation, fluorescence, CHO cells, BLA complementation, triplicate; shares compounds with NOD2-RIPK2 inh; CCF4 FRET; inhibition, % at 4.98 µM; 1,200 compounds, 70% hits; AID 624370, 2012;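 active = mean inhibition across replicates above a set limit taken from the earlier primary screen, cut at about 21% in these data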;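 note: 0% = DMSO-only wells and the high end = clavulanate BLA-blocked wells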
BLA counter-2: counter-screen for NOD2-RIPK2 interaction inhibitors: BLA reporter; shares compounds with NOD2-RIPK2 inh; CHO BLA reporter, CCF4 FRET ratio, counterscreen; inhibition, % at 4.98 µM; 1,200 compounds, 57% hits;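 active = mean inhibition above the low-control mean inhibition plus three low-control SD, cut at about 11% in these data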;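 note: 0% = DMSO only wells and 100% = clavulanate high control wells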
PRMT1 confirm: PRMT1 methyltransferase inhibitors, confirmation, biochemical, fluorescence polarization, triplicate. AID 687036, 2013. 3,300 compounds, 42% hits. shares compounds with PRMT1 FP inh. inhibition, % at 2.79 µM. recombinant His-PRMT1, activity-based probe fluorescence polarization;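 active = mean inhibition across replicates above the hit cutoff derived for the earlier primary screen, cut at about 22% in these data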
Active calls of the source: *; i = inactive; . = not tested or not shown. Sampled rows, rich in hits. Any-hit rate of the full collection: about 3.3%.

SMILES	TLR9-MyD88 inh	NOD2-RIPK2 inh	rCAG binder	TLR4 MyD88 comp	PRMT1 FP inh	ABHD5-PLIN5 inh	TLR9-MyD88 conf	BLA counter-1	TLR9 CHO tox	ABHD5 PLIN5 conf	HNF4 split-luc	PRMT1 confirm	others
COc1ccc(C(C)=O)cc1CSc1nc2ccccc2c(=O)n1-c1ccccc1	14	-6	2	-10	1	1	.	.	.	.	.	.
COc1ccc(NCc2nnc(-c3ccccc3)o2)cc1	-13	-3	0	.	-3	-2	.	.	.	.	.	.
CCOc1ccc2nc(SC3CC(=O)N(c4ccccc4)C3=O)sc2c1 (configuration not stated)	0	-19	.	2	.	-4	.	.	.	.	.	.
Cc1cccc(NC(=O)Cc2coc3ccc4ccccc4c23)n1	-3	-4	3	0	2	2	.	.	.	.	.	.
O=C(/C=N/O)Nc1ccc2sc3ccccc3c2c1	34*	21*	17	.	-3	1	8	6	3	.	.	.	NOD2-RIPK2 conf=20;BLA counter-2=15*
Cc1n[nH]c(C)c1N1C(=O)c2cccc3c(N4CCCCCC4)ccc(c23)C1=O	27*	38*	-112	17	100*	-2	16	18	6	.	.	88*	NOD2-RIPK2 conf=32*;BLA counter-2=42*
N#CC(C#N)=C1C=CC=CN1/C(=C\c1ccco1)C(=O)c1ccc(Br)cc1	42*	91*	7	7	14	92*	46*	5	98*	.	.	.	NOD2-RIPK2 conf=93*;BLA counter-2=18*
CCOC(=O)N1CCN(CCC(=O)Nc2cccc(C)c2)CC1	-4	2	-5	.	3	-7	.	.	.	.	.	.
CC(=O)Nc1ccc2c(c1)Cc1cc(N3C(=O)C=CC3=O)ccc1-2	33*	33*	8	.	91*	35*	56*	17	99*	45*	104*	95*	NOD2-RIPK2 conf=85*;BLA counter-2=30*
S=c1[nH]nc(-c2cccnc2)n1Cc1ccccc1	24*	2	0	-4	-4	1	-3	-4	-3	.	.	.
N/C(Cc1nc2ccccc2s1)=N\O	-1	3	8	.	0	-4	.	.	.	.	.	.
O=S1(=O)Nc2c(ccc3cccnc23)-c2ccccc21	21*	25*	.	7	.	-3	33*	17	99*	.	.	.
CCC(=O)N1CCc2cc(Br)c(S(=O)(=O)NC3CCN(Cc4ccccc4)CC3)cc21	.	.	2	.	-2	.	.	.	.	.	.	.
CCC(C)NS(=O)(=O)c1ccc(S(=O)(=O)N2CCCC3(CCCCC3)C2)cc1 (configuration not stated)	0	-6	-2	0	2	-9	.	.	.	.	.	.
C/C=C/c1ccc(O)c(OC)c1	-14	-9	2	.	-3	-4	.	.	.	.	.	.
CN(C)/C=C1\C=C2C(=O)c3ccccc3N2C1=O	23*	1	i	.	111*	1	7	8	-1	.	.	54*
CCOc1cc(/C=C(\CC(=O)O)c2nc3ccccc3s2)ccc1OC	0	-12	18	-21	7	0	.	.	.	.	.	.
Cc1c(C(=O)OCC(C)C)[nH]c2c1C(=O)CC(c1ccco1)C2 (configuration not stated)	5	7	23	-5	31*	28*	.	.	.	6	8	9
O=C(Nc1ccc(F)cc1)c1nc(S(=O)(=O)Cc2ccccc2)ncc1Cl	36*	93*	-2	.	39*	60*	48*	36	99*	90*	97*	18	NOD2-RIPK2 conf=90*;BLA counter-2=43*
CCCCn1nnnc1C(c1cc2ccccc2o1)N1CCN(c2ccncc2)CC1 (configuration not stated)	.	-4	3	.	1	7	.	.	.	.	.	.
Nc1c(C(=O)c2ccccc2)sc2nsc(SCCN3CCCC3)c12	28*	29*	-3	.	27*	1	21*	18	9	.	.	12	NOD2-RIPK2 conf=44*;BLA counter-2=47*
O=C(O)CCN1C(=O)/C(=C2\C(=O)N(Cc3ccccc3Cl)c3ccccc32)SC1=S	9	-10	3	.	0	-16	.	.	.	.	.	.
COC1C(O)C(O)C(O)C(O)C1O (configuration not stated)	1	-1	0	.	0	-3	.	.	.	.	.	.
COc1ccccc1-c1cc(C(F)(F)F)nc(S(C)(=O)=O)n1	26*	25*	-1	20	5	44*	.	.	.	67*	86*	.	NOD2-RIPK2 conf=41*;BLA counter-2=7
Cc1ccc(/C=C/C(=O)NCc2ccc(S(N)(=O)=O)cc2)o1	6	-2	21	-11	42*	47*	.	.	.	46*	57*	81*
O=C(CN1C(=O)/C(=C/c2ccccc2)SC1=S)NC1CCS(=O)(=O)C1 (configuration not stated)	21*	-18	4	.	4	-3	3	2	2	.	.	.

Source: PubChem
